Data as given in publication PMC7862700, “An all-to-all approach to the identification of sequence-specific readers for epigenetic DNA modifications on cytosine”.

Tests used:
Assay in all cases: DAPPL (digital affinity profiling via proximity ligation, sequencing); 10 mM Tris-HCl pH 7.5, 50 mM NaCl, 1 mM DTT, 4% glycerol, room temperature, 30 min; GST-TFs on glutathione beads, 16-mer random dsDNA library, 0.1% formaldehyde crosslink after washing; high values mean tight binding
Settings in all cases: protein: recombinant; tags: N-terminal GST; dsDNA, one strand shown
[1] = biological target: T1, FLI1 (Homo sapiens, UniProt Q01543 1-452)
T1 sequence: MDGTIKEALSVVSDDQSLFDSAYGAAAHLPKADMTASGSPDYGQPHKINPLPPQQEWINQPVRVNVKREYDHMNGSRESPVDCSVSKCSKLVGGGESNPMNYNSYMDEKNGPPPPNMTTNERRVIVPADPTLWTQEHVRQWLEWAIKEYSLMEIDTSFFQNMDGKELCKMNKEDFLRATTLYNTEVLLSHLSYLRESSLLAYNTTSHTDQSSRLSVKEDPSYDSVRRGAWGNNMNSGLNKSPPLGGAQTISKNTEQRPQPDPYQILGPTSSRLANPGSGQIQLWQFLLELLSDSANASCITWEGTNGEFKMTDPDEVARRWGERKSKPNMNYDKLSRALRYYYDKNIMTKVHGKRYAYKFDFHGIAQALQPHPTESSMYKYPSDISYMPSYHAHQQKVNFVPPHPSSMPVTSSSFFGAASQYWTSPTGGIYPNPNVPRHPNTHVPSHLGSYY
Procedure, shortened: (§1)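 Yeast served to express human transcription factors as GST fusions, which were then captured on glutathione beads and labelled with DNA barcodes. Pooled with a tag-only sample, they were incubated with 200 nmole of a 16-mer random double-stranded DNA library for 30 min at room temperature in Tris/NaCl/DTT/glycerol buffer, washed, crosslinked with 0.1% formaldehyde, ligated by proximity, amplified by PCR and sequenced. Dividing each hexamer's read frequency for a factor by its frequency for the tag-only sample gives the binding signal.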

[2] = biological target: T2, ELK1 (Homo sapiens, UniProt P19419 1-428)
T2 sequence: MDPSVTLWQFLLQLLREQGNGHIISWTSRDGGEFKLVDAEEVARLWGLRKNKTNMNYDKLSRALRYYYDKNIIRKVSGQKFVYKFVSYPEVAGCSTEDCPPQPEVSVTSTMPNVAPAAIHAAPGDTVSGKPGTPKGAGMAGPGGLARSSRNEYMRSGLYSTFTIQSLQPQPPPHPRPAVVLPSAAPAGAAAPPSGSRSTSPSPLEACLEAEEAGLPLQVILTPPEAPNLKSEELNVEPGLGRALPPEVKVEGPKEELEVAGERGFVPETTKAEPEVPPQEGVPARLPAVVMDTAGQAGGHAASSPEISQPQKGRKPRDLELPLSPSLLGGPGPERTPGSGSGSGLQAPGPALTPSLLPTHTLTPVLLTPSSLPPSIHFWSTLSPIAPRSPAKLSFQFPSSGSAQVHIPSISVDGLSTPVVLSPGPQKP
Procedure, shortened: as §1

[3] = biological target: T3, ERG (Homo sapiens, UniProt P11308 1-479)
T3 sequence: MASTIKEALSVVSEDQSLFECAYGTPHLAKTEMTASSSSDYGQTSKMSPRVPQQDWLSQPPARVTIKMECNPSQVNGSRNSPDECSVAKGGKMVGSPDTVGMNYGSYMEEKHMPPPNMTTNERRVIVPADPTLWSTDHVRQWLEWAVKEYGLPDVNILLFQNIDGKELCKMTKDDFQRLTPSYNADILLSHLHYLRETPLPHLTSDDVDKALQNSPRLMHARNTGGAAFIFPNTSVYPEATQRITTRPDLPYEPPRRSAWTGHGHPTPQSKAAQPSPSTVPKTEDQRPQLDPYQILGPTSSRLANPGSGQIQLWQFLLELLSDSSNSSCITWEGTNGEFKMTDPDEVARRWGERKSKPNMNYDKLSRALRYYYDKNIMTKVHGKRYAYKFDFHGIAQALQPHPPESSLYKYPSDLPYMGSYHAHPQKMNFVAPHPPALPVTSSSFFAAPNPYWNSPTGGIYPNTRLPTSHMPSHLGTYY
Procedure, shortened: as §1

[4] = biological target: SPIB (Homo sapiens, UniProt Q01892 1-262)
Procedure, shortened: as §1

[5] = biological target: T4, SPIC (Homo sapiens, UniProt Q8N5J4 1-248)
T4 sequence: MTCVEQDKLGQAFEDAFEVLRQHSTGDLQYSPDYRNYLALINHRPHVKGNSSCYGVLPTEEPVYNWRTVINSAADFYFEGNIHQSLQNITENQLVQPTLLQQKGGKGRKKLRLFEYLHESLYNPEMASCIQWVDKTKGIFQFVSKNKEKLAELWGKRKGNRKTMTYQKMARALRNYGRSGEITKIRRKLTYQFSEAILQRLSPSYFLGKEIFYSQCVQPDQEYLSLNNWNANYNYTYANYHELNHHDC
Procedure, shortened: as §1

[6] = biological target: T5, ETV7 (Homo sapiens, UniProt Q9Y603 1-341)
T5 sequence: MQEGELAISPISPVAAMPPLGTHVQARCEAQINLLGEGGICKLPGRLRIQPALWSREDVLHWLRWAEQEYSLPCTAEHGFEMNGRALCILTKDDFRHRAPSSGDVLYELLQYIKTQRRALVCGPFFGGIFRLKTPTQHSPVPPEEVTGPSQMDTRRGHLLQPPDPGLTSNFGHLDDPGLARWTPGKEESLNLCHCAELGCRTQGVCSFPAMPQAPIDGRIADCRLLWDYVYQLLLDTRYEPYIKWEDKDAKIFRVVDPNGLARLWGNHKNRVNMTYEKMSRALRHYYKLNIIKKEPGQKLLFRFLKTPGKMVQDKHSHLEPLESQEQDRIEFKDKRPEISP
Procedure, shortened: as §1

[7] = biological target: T6, ETV3 (Homo sapiens, UniProt P41162-2 1-143)
T6 sequence: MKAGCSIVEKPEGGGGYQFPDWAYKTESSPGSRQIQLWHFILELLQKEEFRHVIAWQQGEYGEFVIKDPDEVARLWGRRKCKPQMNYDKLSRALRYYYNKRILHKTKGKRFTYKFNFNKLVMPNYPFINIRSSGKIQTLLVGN
Procedure, shortened: as §1

[8] = biological target: T7, ELK3 (Homo sapiens, UniProt P41970 1-407)
T7 sequence: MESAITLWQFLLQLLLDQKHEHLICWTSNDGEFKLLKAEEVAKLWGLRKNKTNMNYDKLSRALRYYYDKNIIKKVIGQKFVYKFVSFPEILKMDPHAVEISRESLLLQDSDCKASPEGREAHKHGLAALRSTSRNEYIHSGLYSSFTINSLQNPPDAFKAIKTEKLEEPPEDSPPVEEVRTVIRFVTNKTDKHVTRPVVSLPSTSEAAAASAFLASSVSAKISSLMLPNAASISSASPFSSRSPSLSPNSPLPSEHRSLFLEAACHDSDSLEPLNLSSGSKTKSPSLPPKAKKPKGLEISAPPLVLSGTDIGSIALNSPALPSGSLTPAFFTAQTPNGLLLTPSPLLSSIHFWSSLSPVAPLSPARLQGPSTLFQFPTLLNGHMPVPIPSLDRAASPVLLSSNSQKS
Procedure, shortened: as §1

Sequence of SPIB (Q01892 whole entry): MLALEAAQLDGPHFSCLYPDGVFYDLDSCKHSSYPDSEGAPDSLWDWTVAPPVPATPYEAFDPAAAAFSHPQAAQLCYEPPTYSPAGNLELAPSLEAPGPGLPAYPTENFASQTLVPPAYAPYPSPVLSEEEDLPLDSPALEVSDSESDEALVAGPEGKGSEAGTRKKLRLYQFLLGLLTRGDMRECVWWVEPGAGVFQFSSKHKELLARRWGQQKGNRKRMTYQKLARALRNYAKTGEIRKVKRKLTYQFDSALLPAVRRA

Sequence: CCCGCG
- binding signal [1]: 1.02 fold enrichment (6-mer frequency, TF over GST control)
- binding signal [2]: 1.05 fold enrichment (6-mer frequency, TF over GST control)
- binding signal [3]: 1.02 fold enrichment (6-mer frequency, TF over GST control)
- binding signal [4]: 1.11 fold enrichment (6-mer frequency, TF over GST control)
- binding signal [5]: 1.05 fold enrichment (6-mer frequency, TF over GST control)
- binding signal [6]: 1.03 fold enrichment (6-mer frequency, TF over GST control)
- binding signal [7]: 1.01 fold enrichment (6-mer frequency, TF over GST control)

Sequence: AGGCCC
- binding signal [1]: 1.01 fold enrichment (6-mer frequency, TF over GST control)
- binding signal [5]: 1.08 fold enrichment (6-mer frequency, TF over GST control)
- binding signal [6]: 1.03 fold enrichment (6-mer frequency, TF over GST control)
- binding signal [7]: 1.01 fold enrichment (6-mer frequency, TF over GST control)

Sequence: GTGTAC
- binding signal [1]: 1.07 fold enrichment (6-mer frequency, TF over GST control)
- binding signal [8]: 1.03 fold enrichment (6-mer frequency, TF over GST control)
- binding signal [5]: 1.2 fold enrichment (6-mer frequency, TF over GST control)
